Among the test systems are SK-MEL-2 melanoma; EKVX NSCLC; SN12C renal; UO-31 renal; TK-10 renal; ACHN renal; CAKI-1 renal; A498 renal; CCRF-CEM leukemia; MOLT-4 leukemia; SR leukemia; RPMI-8226 leukemia; OVCAR-8 ovarian; OVCAR-5 ovarian; OVCAR-4 ovarian; SK-OV-3 ovarian; OVCAR-3 ovarian; HS 578T breast; IGROV1 ovarian; NCI/ADR-RES ovarian.
Common to all, as to test: NCI-60 one-dose screen, 48 h (100 = growth as untreated, 0 = no growth, -100 = all killed)
Conditions in all cases: 10 µM unless noted

This is part of a sample that, as a whole, favours compounds with a hit. Of some 83,000 tested, about 20% had one in any assay.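 96-well plates, one dose, 48 hours. Percent growth reported; active if below 10.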 Values without a mark were called inactive. Activity calls are given as the source filed them.

In the case of `O=C(CCl)N1c2ccccc2Oc2ccc3ccccc3c21`, the growth in the assay with SK-MEL-2 melanoma was 20.2%; with EKVX NSCLC, 59.1%; with SN12C renal it was -57.6% (active); in the assay on UO-31 renal, -92.1% (active); with TK-10 renal, -9.22% (active); in the assay on ACHN renal, -95.9% (active). Besides, the growth with CAKI-1 renal was -45.6% (active); in the assay with A498 renal it was 110%; with CCRF-CEM leukemia, 0.604% (active); with MOLT-4 leukemia it was -4.23% (active); with SR leukemia it was 9.32% (active); in the assay with RPMI-8226 leukemia, -24.7% (active). For the same compound, the growth with OVCAR-8 ovarian was -35.5% (active); in the assay with OVCAR-5 ovarian, 22.4%; in the assay on OVCAR-4 ovarian, 20.7%; in the assay on SK-OV-3 ovarian, 30.7%; in the assay with OVCAR-3 ovarian, -95.1% (active); in the assay on HS 578T breast it was -12.6% (active).

On to `Cc1ccc([C@H]2c3[nH]c4ccccc4c3C[C@H]3C(=O)N(CCCCCCC(=O)NO)CC(=O)N23)cc1`, for which the growth in the assay with SK-MEL-2 melanoma was 56.7%; in the assay with EKVX NSCLC, 76.2%; in the assay on SN12C renal, 67.6%; in the assay with UO-31 renal, 57.2%; with TK-10 renal it was 58.7%; in the assay with ACHN renal it was 75.1%. The growth in the assay on CAKI-1 renal is 51.2%; in the assay on A498 renal, 61.9%; in the assay with CCRF-CEM leukemia it was 15.2%; with MOLT-4 leukemia, 10.9%; in the assay on SR leukemia, 10.6%; in the assay with RPMI-8226 leukemia it was 3.03% (active). Also, the growth was 39.5% in the assay on OVCAR-8 ovarian; 44.7% in the assay with OVCAR-5 ovarian; 59.2% in the assay on OVCAR-4 ovarian; 63.3% with SK-OV-3 ovarian; 57.3% in the assay with IGROV1 ovarian; 47% in the assay with OVCAR-3 ovarian. Moreover, the growth was 52.5% with HS 578T breast and 94.5% in the assay with NCI/ADR-RES ovarian.

On to `COC1(OC)C2(Cl)CCC1(Cl)C(Cl)=C2Cl`, for which the growth in the assay on SK-MEL-2 melanoma was 95.2%; with EKVX NSCLC, 104%; in the assay with SN12C renal, 96.8%; with UO-31 renal, 94.6%; with TK-10 renal, 119%; in the assay with ACHN renal it was 109%. The growth was 109% in the assay on CAKI-1 renal; 91% in the assay with A498 renal; 103% in the assay with CCRF-CEM leukemia; 105% in the assay on MOLT-4 leukemia; 98.6% with SR leukemia; 103% with RPMI-8226 leukemia. Also, the growth with OVCAR-8 ovarian is 94.6%; with OVCAR-5 ovarian it was 105%; in the assay with OVCAR-4 ovarian, 103%; with SK-OV-3 ovarian it was 104%; with IGROV1 ovarian it was 106%; in the assay with HS 578T breast, 99.9%.

With `COc1cccc(-c2nc3sccn3c2-c2ccnc(NCCN3CCCN(C)S3(=O)=O)n2)c1`, the growth with SK-MEL-2 melanoma was 97.1%; in the assay with EKVX NSCLC, 103%; in the assay on SN12C renal, 64.7%; in the assay with UO-31 renal, 73.4%; in the assay on TK-10 renal it was 120%; in the assay on ACHN renal it was 54%. In addition, the growth with CAKI-1 renal is 50.7%; with A498 renal it was 98.1%; with CCRF-CEM leukemia it was 63.3%; with MOLT-4 leukemia it was 82.8%; in the assay on SR leukemia it was 66.7%; in the assay on RPMI-8226 leukemia it was 103%. In addition, the growth with OVCAR-8 ovarian is 98.6%; in the assay with OVCAR-5 ovarian, 102%; in the assay on OVCAR-4 ovarian it was 78%; in the assay on SK-OV-3 ovarian, 62.4%; with IGROV1 ovarian, 72.7%; with HS 578T breast, 97.5%. For the same compound, in the assay with NCI/ADR-RES ovarian, the growth is 84.9%.

On to `COc1ccc(-c2cc(-c3ccc(OC)cc3)c3sc(=O)[nH]c3n2)cc1`, for which the growth was 103% with SK-MEL-2 melanoma; 86.6% with EKVX NSCLC; 73.7% with SN12C renal; 53.4% in the assay on UO-31 renal; 89.8% in the assay with TK-10 renal; 93.7% in the assay with ACHN renal. Moreover, the growth in the assay with CAKI-1 renal is 76.8%; in the assay on A498 renal, -1.41% (active); in the assay with CCRF-CEM leukemia, 108%; in the assay with MOLT-4 leukemia, 92.9%; with SR leukemia it was 98.1%; in the assay with RPMI-8226 leukemia it was 85.3%. Further, the growth in the assay with OVCAR-8 ovarian is 82.4%; with OVCAR-5 ovarian it was 101%; in the assay with OVCAR-4 ovarian, 95.6%; in the assay with SK-OV-3 ovarian, 92.8%; in the assay on IGROV1 ovarian, 84.4%; in the assay with OVCAR-3 ovarian, 101%. The growth is 67.7% with HS 578T breast and 92.2% in the assay with NCI/ADR-RES ovarian.

As for `CCN(CC)CC(=O)Nc1c(C)cc(C(=O)NN)cc1C`, the growth is 117% in the assay with SK-MEL-2 melanoma; 102% with EKVX NSCLC; 98.3% in the assay with SN12C renal; 84.7% with UO-31 renal; 102% with TK-10 renal; 107% in the assay with ACHN renal. The growth was 95.8% in the assay on CAKI-1 renal; 99.7% in the assay with A498 renal; 114% in the assay on CCRF-CEM leukemia; 85.2% in the assay on MOLT-4 leukemia; 88.7% in the assay on SR leukemia; 120% in the assay with RPMI-8226 leukemia. Further, the growth in the assay on OVCAR-8 ovarian is 107%; in the assay with OVCAR-5 ovarian, 103%; in the assay on OVCAR-4 ovarian, 99.4%; in the assay with SK-OV-3 ovarian it was 98.7%; in the assay on IGROV1 ovarian, 88.9%; in the assay on HS 578T breast, 91.1%. Further, the growth in the assay with NCI/ADR-RES ovarian is 98.5%.

On to `CCn1c(=O)c(C(=O)NCCCO)c(O)c2ccccc21`, for which the growth in the assay with SK-MEL-2 melanoma is 112%; with EKVX NSCLC, 65.6%; in the assay with SN12C renal, 104%; in the assay on UO-31 renal, 86.9%; in the assay with TK-10 renal it was 180%; in the assay with ACHN renal it was 102%. Moreover, the growth in the assay on CAKI-1 renal is 116%; in the assay with A498 renal, 109%; with CCRF-CEM leukemia, 103%; with MOLT-4 leukemia, 100%; with SR leukemia it was 105%; in the assay on RPMI-8226 leukemia, 122%. Besides, the growth was 103% in the assay with OVCAR-8 ovarian; 116% in the assay on OVCAR-5 ovarian; 100% in the assay on OVCAR-4 ovarian; 115% with SK-OV-3 ovarian; 108% in the assay on IGROV1 ovarian; 155% in the assay on OVCAR-3 ovarian. For the same compound, the growth in the assay on HS 578T breast was 92.1%; in the assay with NCI/ADR-RES ovarian it was 111%.

As to `NC(N)=NC1CCCCC1`, the growth was 101% in the assay on SK-MEL-2 melanoma; 93% in the assay on EKVX NSCLC; 103% in the assay on SN12C renal; 84.7% with UO-31 renal; 84.1% with TK-10 renal; 103% in the assay with ACHN renal. The growth with CAKI-1 renal is 93.9%; in the assay with A498 renal, 98.1%; with CCRF-CEM leukemia, 90.3%; with MOLT-4 leukemia, 92.5%; in the assay with SR leukemia, 92.6%; with RPMI-8226 leukemia it was 85.6%. Besides, the growth in the assay on OVCAR-8 ovarian is 98.5%; in the assay on OVCAR-5 ovarian it was 109%; with OVCAR-4 ovarian, 105%; with SK-OV-3 ovarian, 107%; with IGROV1 ovarian, 107%; with HS 578T breast, 107%. For the same compound, in the assay with NCI/ADR-RES ovarian, the growth was 98%.

Source of the values: PubChem BioAssay (NCI).
